# Out of some 310,000 compounds screened, about 14,000 (4.5%) showed an effect of 50% or more. The effect is printed as a negative number. This excerpt belongs to a sample that is enriched for strong results.
# Biological target: human ether-à-go-go-related gene (hERG) potassium channel (human, UniProt Q12809)
# Experiment: primary screen, population patch clamp on CHO cells stably expressing hERG; higher = less effect of the substance
# 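Note: peak tail current of the secondary pulse compared with the same well before compound.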
# Chain of human ether-à-go-go-related gene (hERG) potassium channel (Q12809 whole entry, looked up): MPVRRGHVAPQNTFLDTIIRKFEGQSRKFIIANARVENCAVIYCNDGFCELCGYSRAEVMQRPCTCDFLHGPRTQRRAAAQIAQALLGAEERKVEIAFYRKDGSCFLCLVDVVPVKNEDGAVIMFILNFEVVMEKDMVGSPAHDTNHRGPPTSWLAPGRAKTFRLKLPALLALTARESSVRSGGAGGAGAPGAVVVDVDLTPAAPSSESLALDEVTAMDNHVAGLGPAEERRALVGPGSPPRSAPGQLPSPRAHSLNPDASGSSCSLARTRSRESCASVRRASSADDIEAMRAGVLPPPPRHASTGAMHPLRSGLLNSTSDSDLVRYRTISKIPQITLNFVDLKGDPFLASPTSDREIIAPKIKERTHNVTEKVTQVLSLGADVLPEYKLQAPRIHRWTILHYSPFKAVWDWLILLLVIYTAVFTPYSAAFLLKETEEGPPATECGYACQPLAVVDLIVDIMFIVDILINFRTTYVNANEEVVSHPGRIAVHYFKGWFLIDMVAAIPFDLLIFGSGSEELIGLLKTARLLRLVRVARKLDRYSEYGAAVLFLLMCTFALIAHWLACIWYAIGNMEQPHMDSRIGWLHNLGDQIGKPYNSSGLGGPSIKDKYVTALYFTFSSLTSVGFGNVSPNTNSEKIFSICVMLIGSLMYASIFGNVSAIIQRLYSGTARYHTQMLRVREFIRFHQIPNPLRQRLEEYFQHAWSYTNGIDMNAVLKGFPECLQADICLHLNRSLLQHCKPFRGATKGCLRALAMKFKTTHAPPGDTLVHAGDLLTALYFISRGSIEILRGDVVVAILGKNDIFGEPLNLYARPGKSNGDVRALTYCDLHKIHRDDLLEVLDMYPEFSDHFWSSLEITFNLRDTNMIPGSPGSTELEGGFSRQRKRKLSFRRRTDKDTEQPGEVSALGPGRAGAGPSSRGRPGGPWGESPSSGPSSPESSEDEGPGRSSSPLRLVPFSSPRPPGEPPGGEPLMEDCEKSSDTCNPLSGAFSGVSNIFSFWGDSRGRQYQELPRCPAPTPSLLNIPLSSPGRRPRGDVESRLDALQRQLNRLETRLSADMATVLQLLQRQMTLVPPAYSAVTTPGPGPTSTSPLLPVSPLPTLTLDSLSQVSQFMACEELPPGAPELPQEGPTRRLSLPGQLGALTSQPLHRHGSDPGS
row,Structure (SMILES),"hERG current change (%, negative = inhibition) at 10uM"
1,COc1ccc(OCCn2c(C)c(/C=N/n3cnnc3)c3ccccc32)cc1,-0.339%
2,COc1ccccc1CN(C(=O)CNC(=O)c1ccco1)C(C(=O)NCC1CCCO1)c1ccccc1 (stereo not drawn),10%
3,CC(=O)Nc1ccc(NC(=O)C(C)OC(=O)CCC(=O)c2ccc(F)cc2)cc1 (stereo not drawn),-7.13%
4,COC(=O)C(C)Sc1nc2c(c(=O)n1-c1ccccc1)SCC2 (stereo not drawn),-6.49%
5,CCC(Oc1cc(Cl)ccc1Cl)C(=O)N1CCC2(CC1)OCCO2 (stereo not drawn),4.7%
6,Cc1ccc(S(=O)(=O)NNC(=O)C(=O)NNS(=O)(=O)c2ccc(C)cc2)cc1,-1.99%
7,Nc1ccc(C(=O)N2CCN(S(=O)(=O)c3ccc(Cl)cc3)CC2)cc1[N+](=O)[O-],-46.1%
8,Cc1cc(N2CCN(c3ccccc3)CC2)nc(-n2nc(C)cc2C)n1,-63.2%
9,COc1ccc(-c2csc(NCCc3nc4cc(Cl)c(N5CCCCC5)cc4n3CCOCCO)n2)cc1,-10.4%
10,O=C(C[n+]1cc(-c2ccc(Cl)cc2)n2c1CCC2)Nc1nc(-c2ccccc2)cs1.[Cl-],-0.843%
11,CN1CCOCCOc2ccccc2OCCOCC1,7.5%
12,Cc1cc(C(=O)N/N=C/c2c[nH]c3ccccc23)cs1,-8.33%
13,COc1ccc(N2CCN(C(=O)COC(=O)CCc3ccccc3)CC2)cc1,-0.829%
14,COc1ccccc1CN1CCC(n2nccc2NC(=O)c2ccccc2Cl)CC1,-76.2%
15,Cc1ccsc1C(=O)C1CCCN(Cc2cnn(C(C)C)c2)C1 (stereo not drawn),-56.4%
16,Cn1c(-c2ccc(F)cc2)cnc1NCc1ccccc1F.O=C(O)C(=O)O,-27.3%
17,CCOC(=O)[C@@H]1[C@H]2COc3cc(OC)ccc3[C@@H]2N2C(=O)N(c3ccc(C(F)(F)F)cc3)C(=O)[C@]12C,15.1%
18,CC1(C)CC(=O)C2=C(C1)N(CCN1CCOCC1)C1=C(C(=O)CC(C)(C)C1)C2c1cccc(Cl)c1,-54%
19,CC(=O)c1ccc(N2CCCC2)c(F)c1,1.88%
20,O=C(CCN1CCOCC1)Nc1ccc(Br)cc1C(=O)c1ccccc1,-19.6%
21,O=C(c1cc(=O)c2ccccc2o1)N1CCN(c2cccc(Cl)c2)CC1,-56.4%
22,CC1(C)CC(NC(=O)c2cc(Cl)ccc2Cl)CC(C)(C)N1,-1.21%
23,CN1CCN(C(=O)/C(=C\c2ccccc2)c2ccccc2)CC1,-59.9%
24,COc1ccc(CC(=O)N/N=C/c2cc([N+](=O)[O-])cc(Br)c2O)cc1,6.88%

row,Structure (SMILES),"hERG current change (%, negative = inhibition) at 10uM"
1,CCC(Sc1nncn1C)C(=O)Nc1nnc(-c2ccccc2Cl)s1 (stereo not drawn),-11%
2,Cc1cc(O)c(-c2ccno2)cc1Cl,13%
3,CC(C)c1csc2nc3n(c(=O)c12)CCCCC3,-10.7%
4,CCOC(=O)C1(CCCc2ccccc2)CCN(C(=O)c2cnc(C)cn2)CC1,-39.8%
5,O=C(NC1CCCCC1)N1CCSC1=Nc1ccccc1,-5.04%
6,CN(C)CCN(C(=O)CCc1ccccc1)c1nc2c(F)cc(F)cc2s1.Cl,-33.4%
7,CC(Oc1ccc2c3c(c(=O)oc2c1)CCC3)C(=O)NC1CCN(Cc2ccccc2)CC1 (stereo not drawn),-47.9%
8,CCC1(C)N=C(c2ccc3c(c2)OCO3)CC(c2ccccc2O)N1 (stereo not drawn),2.42%
9,N=c1c(C(=O)NCC2CCCO2)cc2c(=O)n3ccccc3nc2n1Cc1ccco1 (stereo not drawn),-78.7%
10,CCN(c1ccccc1)S(=O)(=O)c1ccc(Oc2ccc(C(C)=O)cc2OC)nc1,-26.2%
11,CCC(=O)N(C)CCc1cc2c(c(OC)c1/C=N/Nc1ccc(C(=O)O)cc1)OCO2,-1.63%
12,CC(C)(C)n1cnc2cc(NCc3ccc(Br)cc3)ccc21,-69.2%
13,COc1cccc(C(=O)C2CCCN(Cc3cn[nH]c3C3CCCCC3)C2)c1 (stereo not drawn),-32.1%
14,CCCCNC(=O)C1CCN(S(=O)(=O)N2CCOCC2)CC1,5.58%
15,COc1cccc(NC(=O)CN(C)C(=O)c2cc(S(=O)(=O)NCc3ccccc3)ccc2C)c1,-71.1%
16,COc1ccc(Cc2nc3ccc(C(=O)NCCSC)cc3o2)cc1,6.36%
17,CCCc1cc(=O)oc2cc(OCC(=O)N3CCC(C(N)=O)CC3)ccc12,-6.67%
18,COc1ccccc1CNC(=O)Cn1cccc1C(=O)c1ccccc1,8.74%
19,COc1ccc(Br)c(C(=O)Nc2ccc(F)cc2)c1,-0.956%
20,CCN(C(=O)COC(=O)CSc1ccc(F)cc1)c1c(N)n(Cc2ccccc2)c(=O)[nH]c1=O,10.9%
21,O=C1CC2(CCN(C(=O)c3ccccc3[N+](=O)[O-])CC2)Oc2ccccc21,-62%
22,O=c1oc2ccccc2cc1-c1cn2ccccc2n1,11.9%
23,Cc1nc(C)c(-c2csc(NCc3ccco3)n2)s1,-10.9%
24,CCOC(=O)N1CCN(C(=O)c2cnn3c(C(F)F)cc(-c4ccc(C)cc4)nc23)CC1,-0.653%

row,Structure (SMILES),"hERG current change (%, negative = inhibition) at 10uM"
1,CCOc1ccc(NC(=O)CN(C)C(=O)c2cc(-c3ccncc3)nc3ccccc23)cc1OCC,-58.6%
2,O=C(C1CCCN(c2ncnc3c2nc2n3CCCCC2)C1)N1CCN(c2ccc(Cl)cc2)CC1 (stereo not drawn),-54.8%
3,CCCc1nc2sc3ccccc3c(=O)c2c(=O)n1CCOC,9.8%
4,[Cl-].c1ccc(COc2ccc(-c3sc(Nc4ccccc4)n[n+]3-c3ccccc3)cc2)cc1,-43.9%
5,c1ccc2c(c1)CCCN2Cc1nnnn1C1CCCC1,-3.84%
6,O=C(NCc1nnc(SCC(=O)N2CCCC2)o1)c1ccc(F)cc1,14.3%
7,C=CCn1c(SCn2nnc3ccccc3c2=O)nnc1C1CCCCC1,-14.1%
8,COc1cccc(NC(=O)C(c2ccccc2)N2CCN(CC(=O)N3CCOCC3)CC2)c1 (stereo not drawn),-36.8%
9,CCN1/C(=C/c2ccc3cc(C)ccc3[n+]2CC)Sc2ccc3sccc3c21.[I-],-44.5%
10,COc1ccccc1NS(=O)(=O)c1ccc(NC(=O)c2nc3nc(C)cc(C(F)F)n3n2)cc1,-13.8%
11,Br.COc1cc2c(cc1OC)-c1c(OC)c(OC)cc3c1[C@H](C2)[NH+](C)CC3,-16.7%
12,O=C(CSc1nnc(-c2cccnc2)n1CCc1ccccc1)NCc1ccccc1,-10.9%
13,Cc1cc(C(=O)N2CCCC(N3CCN(c4ccccc4C)CC3)C2)n(C)n1 (stereo not drawn),-88.8%
14,COc1ccc(-c2cc(C(=O)NCC3CCCO3)c3ccccc3n2)cc1 (stereo not drawn),-10.7%
15,CCCCn1c(=O)n(CC(=O)Nc2ccc(C)c(Cl)c2)c(=O)c2c1ncn2Cc1ccco1,-6.22%
16,CC(C)CCNC(=O)c1cccc(S(=O)(=O)N2CCc3ccccc32)c1,2.44%
17,O=C1OC(CC(=O)N(Cc2nnc(-c3ccccc3Cl)o2)C2CC2)c2ccccc21 (stereo not drawn),-40.3%
18,O=C(OCC(=O)N1CCCC1=O)c1ncc(Cl)c(Cl)c1Cl,0.304%
19,N=c1c(C(=O)NCC2CCCO2)cc2c(=O)n3ccccc3nc2n1Cc1ccccc1 (stereo not drawn),-75.3%
20,CCOc1ccc(Cc2c(C)[nH]c3ccc(C(=O)O)cc3c2=S)cc1,-9.2%
21,COc1cc(C(=O)OCC(=O)NC(C)CCc2ccccc2)cc(OC)c1OC (stereo not drawn),9.14%
22,O=C(/C=C/c1ccc(Br)cc1)NC(=S)N1C[C@H]2C[C@H](C1)c1cccc(=O)n1C2,-57.9%
23,COc1ccc(CN2CCNC(=O)C2CC(=O)NCc2cn[nH]c2-c2ccccc2)c(F)c1 (stereo not drawn),-1.07%
24,O=C(Nc1nnc(-c2ccco2)s1)C1CC1,-10.2%

row,Structure (SMILES),"hERG current change (%, negative = inhibition) at 10uM"
1,CCC(=O)N1CCc2cc(S(=O)(=O)NC(C(=O)NCc3ccccc3)C(C)C)ccc21 (stereo not drawn),13.2%
2,COc1ccccc1C(=O)N/N=C/C(C)=C/c1ccccc1,-73.8%
3,CCOc1ccc(NC(=O)CN(C)C(=O)c2cccnc2Sc2ccccc2Cl)cc1OCC,-8.63%
4,O=C(CN1CCOCC1)Nc1ccccc1,13.8%
5,Cc1ccc(NC(=O)CCl)c(C)c1,21.6%
6,O=C(c1ccc(Cl)cc1)c1ccc(OCC(O)CN2CCCCC2)cc1 (stereo not drawn),-75.1%
7,CC1=Nc2ccc(Br)cc2C(c2ccccc2)N1CC(=O)O (stereo not drawn),33.7%
8,C/C=C/c1cc(OC)c2c(c1)[C@H](C)[C@@H](c1ccc(O)c(OC)c1)O2,15.9%
9,CC(C)(C)c1nnc(NS(C)(=O)=O)s1,8.21%
10,CC(C)N1CCN(Cc2ccncc2)CC1CCO (stereo not drawn),4.5%
11,CCc1nccn1CCC(=O)NC1CC(C)(C)Cc2c1cnn2-c1ccc(C)cc1 (stereo not drawn),-22.1%
12,O=C(c1ccco1)N1CCN(Cc2cccc(C(F)(F)F)c2)CC1,-5.15%
13,CCC(=O)N1CCN(c2ccccc2NC(=O)COc2cccc(C)c2)CC1,-38.2%
14,CSc1ccc(CN2CCN(CCC(C)C)C(CCO)C2)cc1 (stereo not drawn),-63.3%
15,CCOC(=O)c1cc(-c2ccccc2)nn1CC1CC(c2cccnc2)=NO1 (stereo not drawn),3.47%
16,Cc1oc(-c2ccc(Cl)cc2)nc1CS(=O)CC(=O)NC1CC1 (stereo not drawn),8.75%
17,Nc1c2c(nc3ccn(Cc4ccccc4)c(=O)c13)CCC2,-66%
18,COCCCNCCCCOc1cccc(Br)c1.O=C(O)C(=O)O,-19.3%
19,O=[N+]([O-])c1ccc2[nH]cc(S(=O)(=O)N3CCN(c4cccc(Cl)c4)CC3)c2c1,16.3%
20,Cc1ccc(Cl)c(OCC(=O)Nc2cc(S(=O)(=O)N3CCOCC3)ccc2N2CCCC2)c1,-15.4%
21,CN(C)S(=O)(=O)c1cccc(NC(=O)CNC2CCCCC2)c1.O=C(O)C(=O)O,5.24%
